Reference: PubChem BioAssay AID1159580 (chemical genetic matrix, 2015)
Where “and” joins values, the source holds several entries; their conditions need not be identical. Equal values may be shown once. About 2,000 (36%) of roughly 5,500 compounds were called active. Inconclusive results (about 18%) are left out. No stated cut-off is given here; in the data, active means normalized growth mostly below about 0.91 (no sharp cut-off); inconclusive means no clear call, values can overlap the other calls; inactive means mostly above about 0.92. The list shows a part of the results.

Assay: chemical genetic growth profiling, strain panel (AID 1159580);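 further: tested at 20 µM; growth read once vehicle control cultures reached saturation at 30 °C; 1 = growth at the plate median or of vehicle wells; lower values mean less growth of the strain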
Settings: growth OD

Measured: normalized growth

NC(=O)c1cnccn1
inactive: S. cerevisiae deletion strains, locus YJR075W, strain HOC1, hits give low values 1.03 | S. cerevisiae deletion strains, locus YKL009W, strain mrt4, hits give low values 1.02 | S. cerevisiae deletion strains, locus YKL068W, hits give low values 1 | S. cerevisiae deletion strains, locus YKL085W, strain MDH1 (second series), hits give low values 1.01 | S. cerevisiae deletion strains, locus YKL085W, strain MDH1, hits give low values 1.01 | S. cerevisiae deletion strains, locus YKL160W, strain elf1, hits give low values 0.967 | S. cerevisiae deletion strains, locus YKL190W, strain CNB1, hits give low values 1.01 | S. cerevisiae deletion strains, locus YKR001C, strain vps1, hits give low values 0.999 | S. cerevisiae deletion strains, locus YKR026C, strain gcn3, hits give low values 0.992 | S. cerevisiae deletion strains, locus YKR091W, strain srl3, hits give low values 0.99 | S. cerevisiae deletion strains, locus YLL001W, strain dnm1, hits give low values 0.955 | S. cerevisiae deletion strains, locus YLL026W, hits give low values 0.979 | S. cerevisiae deletion strains, locus YLL041C, strain sdh2, hits give low values 0.993 | S. cerevisiae deletion strains, locus YLR027C, strain aat2, hits give low values 0.976 | S. cerevisiae deletion strains, locus YLR039C, strain RIC1, hits give low values 1.05 | S. cerevisiae deletion strains, locus YLR058C, strain SHM2, hits give low values 1 | S. cerevisiae deletion strains, locus YLR102C, strain apc9, hits give low values 0.999 | S. cerevisiae deletion strains, locus YLR113W, strain HOG1, hits give low values 0.99 | S. cerevisiae deletion strains, locus YLR221C, strain rsa3, hits give low values 1.01 | S. cerevisiae deletion strains, locus YLR258W, strain gsy2, hits give low values 1.01 | S. cerevisiae deletion strains, locus YLR262C, strain YPT6 (second series), hits give low values 0.965 | S. cerevisiae deletion strains, locus YLR262C, strain YPT6, hits give low values 0.979 | S. cerevisiae deletion strains, locus YLR268W, strain sec22, hits give low values 1.05 | S. cerevisiae deletion strains, locus YLR320W, strain mms22, hits give low values 0.981 | S. cerevisiae deletion strains, locus YLR330W, strain CHS5, hits give low values 1.01 | S. cerevisiae deletion strains, locus YLR342W, strain FKS1 (second series), hits give low values 1.02 | S. cerevisiae deletion strains, locus YLR342W, strain FKS1, hits give low values 0.968 | S. cerevisiae deletion strains, locus YLR357W, strain rsc2, hits give low values 0.967 | S. cerevisiae deletion strains, locus YLR370C, strain arc18, hits give low values 0.999 | S. cerevisiae deletion strains, locus YLR371W, strain rom2, hits give low values 1.01 | S. cerevisiae deletion strains, locus YLR384C, strain iki3, hits give low values 0.977 | S. cerevisiae deletion strains, locus YLR418C, strain cdc73, hits give low values 1 | S. cerevisiae deletion strains, locus YML016C, strain PPZ1, hits give low values 1 | S. cerevisiae deletion strains, locus YML032C, strain rad52, hits give low values 1.02 | S. cerevisiae deletion strains, locus YML120C, strain ndi1, hits give low values 0.98 | S. cerevisiae deletion strains, locus YML124C, strain tub3, hits give low values 0.998 | S. cerevisiae deletion strains, locus YMR058W, strain fet3, hits give low values 0.98 | S. cerevisiae deletion strains, locus YMR078C, strain ctf18, hits give low values 1 | S. cerevisiae deletion strains, locus YMR125W, strain sto1, hits give low values 0.999 | S. cerevisiae deletion strains, locus YMR129W, hits give low values 0.993 | S. cerevisiae deletion strains, locus YMR205C, strain PFK2, hits give low values 0.998 | S. cerevisiae deletion strains, locus YMR223W, strain ubp8, hits give low values 0.985 | S. cerevisiae deletion strains, locus YMR231W, strain pep5, hits give low values 0.982 | S. cerevisiae deletion strains, locus YMR307W, strain GAS1, hits give low values 1.01 | S. cerevisiae deletion strains, locus YNL067W, strain RPL9B, hits give low values 1 | S. cerevisiae deletion strains, locus YNL071W, strain lat1, hits give low values 1.01 | S. cerevisiae deletion strains, locus YNL128W, strain TEP1, hits give low values 1.02 | S. cerevisiae deletion strains, locus YNL153C, strain GIM3, hits give low values 1 | S. cerevisiae deletion strains, locus YNL175C, strain NOP13, hits give low values 1 | S. cerevisiae deletion strains, locus YNL183C, strain NPR1, hits give low values 0.998 | S. cerevisiae deletion strains, locus YNL197C, strain WHI3, hits give low values 0.995 | S. cerevisiae deletion strains, locus YNL209W, strain ssb2, hits give low values 1 | S. cerevisiae deletion strains, locus YNL224C, strain SQS1, hits give low values 0.991 | S. cerevisiae deletion strains, locus YNL233W, strain BNI4, hits give low values 1.01 | S. cerevisiae deletion strains, locus YNL248C, strain rpa49, hits give low values 1.01 | S. cerevisiae deletion strains, locus YNL250W, strain rad50, hits give low values 0.998 | S. cerevisiae deletion strains, locus YNL271C, strain bni1, hits give low values 1 | S. cerevisiae deletion strains, locus YNL298W, strain CLA4, hits give low values 0.997 | S. cerevisiae deletion strains, locus YNL307C, strain MCK1, hits give low values 1.01 | S. cerevisiae deletion strains, locus YNL322C, strain KRE1 (second series), hits give low values 0.984 | S. cerevisiae deletion strains, locus YNR049C, strain mso1, hits give low values 0.998 | S. cerevisiae deletion strains, locus YNR052C, strain pop2, hits give low values 0.99 | S. cerevisiae deletion strains, locus YOL006C, strain TOP1, hits give low values 0.999 | S. cerevisiae deletion strains, locus YOL012C, strain htz1 1.57 | S. cerevisiae deletion strains, locus YOL147C, strain pex11, hits give low values 1 | S. cerevisiae deletion strains, locus YOR001W, strain rrp6, hits give low values 0.983 | S. cerevisiae deletion strains, locus YOR061W, strain CKA2, hits give low values 1 | S. cerevisiae deletion strains, locus YOR069W, strain VPS5, hits give low values 1.01 | S. cerevisiae deletion strains, locus YOR070C, strain gyp1, hits give low values 1 | S. cerevisiae deletion strains, locus YOR080W, strain dia2, hits give low values 0.978 | S. cerevisiae deletion strains, locus YOR083W, strain WHI5 (second series), hits give low values 1.02 | S. cerevisiae deletion strains, locus YOR083W, strain WHI5, hits give low values 0.955 | S. cerevisiae deletion strains, locus YOR106W, strain vam3, hits give low values 0.992 | S. cerevisiae deletion strains, locus YOR136W, strain idh2, hits give low values 0.988 | S. cerevisiae deletion strains, locus YOR144C, strain elg1, hits give low values 1 | S. cerevisiae deletion strains, locus YOR184W, strain ser1, hits give low values 1 | S. cerevisiae deletion strains, locus YOR231W, strain MKK1, hits give low values 1 | S. cerevisiae deletion strains, locus YOR265W, strain rbl2, hits give low values 0.985 | S. cerevisiae deletion strains, locus YOR270C, strain vph1, hits give low values 1.02 | S. cerevisiae deletion strains, locus YOR290C, strain snf2, hits give low values 1.02 | S. cerevisiae deletion strains, locus YOR316C, strain cot1, hits give low values 1.01 | S. cerevisiae deletion strains, locus YPL051W, strain arl3, hits give low values 0.993 | S. cerevisiae deletion strains, locus YPL055C, strain LGE1, hits give low values 0.976 and 0.968 | S. cerevisiae deletion strains, locus YPL078C, strain atp4, hits give low values 0.957 | S. cerevisiae deletion strains, locus YPL106C, strain sse1, hits give low values 0.97 | S. cerevisiae deletion strains, locus YPL240C, strain hsp82, hits give low values 0.979 | S. cerevisiae deletion strains, locus YPL241C, strain CIN2, hits give low values 1.01 | S. cerevisiae deletion strains, locus YPL256C, strain CLN2, hits give low values 1.02 | S. cerevisiae deletion strains, locus YPR119W, strain clb2, hits give low values 1.01 | S. cerevisiae deletion strains, locus YPR141C, strain kar3, hits give low values 0.993 | S. cerevisiae deletion strains, locus YPR163C, strain tif3, hits give low values 1.01 | S. cerevisiae deletion strains, locus YPR167C, strain met16, hits give low values 1.01 | S. cerevisiae deletion strains, strain wtn01, hits give low values 1 | S. cerevisiae strains, strain wild type, hits give low values 1.01
